The record followed here is PubChem BioAssay AID485344 (National Center for Advancing Translational Sciences (NCATS), 2010).

Out of some 340,000 compounds screened, about 6,900 (2%) were called active. Rule as the data show it: active = inhibition above about 30%; inactive = below that, where a call was filed. The full list was thinned out, with actives kept by preference.

This assay deals with D(2) dopamine receptor (Homo sapiens) (UniProt P14416). The experiment in a line: HTS Assay for Allosteric Antagonists of the Human D2 Dopamine Receptor: Primary Screen for Antagonists. Also: 0% is about no effect. Conditions: HEK293 TREx D2 cells, calcium flux, dopamine EC80; at 10 µM; hits give high values. Summed up: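 Antagonism is scored as inhibition of an EC80 dopamine-evoked calcium signal in a force-coupled, tetracycline-inducible HEK293 T-REx D2 line, with compound present 180 s before agonist.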
D(2) dopamine receptor (Homo sapiens), sequence (P14416 whole entry, looked up): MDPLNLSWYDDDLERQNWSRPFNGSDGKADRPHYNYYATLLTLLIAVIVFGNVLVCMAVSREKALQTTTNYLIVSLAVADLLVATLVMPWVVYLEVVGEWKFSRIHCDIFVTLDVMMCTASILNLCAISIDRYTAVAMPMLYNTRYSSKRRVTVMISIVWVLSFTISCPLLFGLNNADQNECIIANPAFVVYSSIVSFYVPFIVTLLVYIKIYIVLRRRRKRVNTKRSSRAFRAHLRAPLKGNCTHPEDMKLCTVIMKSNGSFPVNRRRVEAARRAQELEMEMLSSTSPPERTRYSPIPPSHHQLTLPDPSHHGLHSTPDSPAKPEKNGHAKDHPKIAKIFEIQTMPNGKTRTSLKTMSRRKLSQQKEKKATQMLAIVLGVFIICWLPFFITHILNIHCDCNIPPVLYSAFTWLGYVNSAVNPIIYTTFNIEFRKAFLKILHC
Background: Calcium flux is commonly read through the fluorescence of an indicator in the cells.
A word on the inhibition: it is the relative decrease from the control value, in per cent. In the case of `CC(=O)NCC(O)c1ccc([N+](=O)[O-])cc1` (stereo unspecified), the inhibition was 12.7% (inactive).
Take `CC1CCN(CC(O)COc2ccc(C(=O)c3ccccc3)cc2)CC1` (stereo unspecified): the inhibition is 2.36% (inactive).
Consider `COC(=O)c1ccc(CSc2ccccc2C)o1`, for which the inhibition is 34.1% (active).
The figure for `CC(=O)Nc1ccc(NC(=O)CCN2C(=O)C3CC=CCC3C2=O)cc1` (stereo unspecified) is 16.4% (inactive); for `CC(C)N(C(=O)CSc1nnc(NC2CC2)s1)c1ccccc1` it is -9.12% (inactive); for `CCc1ccc(Nc2n[n+](-c3ccccc3)c(-c3cccc(Cl)c3Cl)s2)cc1` it is 6.13% (inactive).
To `CC(C)c1ccc(/C=C/C(=O)NCCCN2CCOCC2)cc1` belongs -4.54% (inactive).
The figure for `CCCCn1c(N)c(N(CCOC)C(=O)c2cccc(OCc3ccccc3)c2)c(=O)[nH]c1=O` is -3.21% (inactive).
Consider `N#Cc1ccc(CSc2ncccn2)cc1`, for which the inhibition was -5.83% (inactive).
The figure for `CC1CN(C(=O)CCC(=O)NCc2cccnc2)c2ccccc2O1` (stereo unspecified) is 35.5% (active); for `CCCC(NCC(=O)Nc1ccccc1C(=O)NC1CC1)c1ccccc1` (stereo unspecified) it is -15.9% (inactive); for `Cc1ccc(CN2CCN(Cc3cn(C)nc3-c3ccccc3)CC2CCO)o1` (stereo unspecified) it is 9.07% (inactive).
The figure for `N/C(=N\OC(=O)/C=C/c1ccccc1)c1ccc(Br)cc1` is -2.34% (inactive); for `CCc1sc(C(=O)N2CCN(CC(=O)Nc3cccc(F)c3)CC2)cc1C` it is 22.4% (inactive); for `Cc1ccc2c(CN3CCN(S(=O)(=O)c4ccccc4C(F)(F)F)CC3)cc(=O)oc2c1` it is -23.9% (inactive).
Take `CC1CC(=O)Nc2ccccc2N1C(=O)COc1ccc2cc(Br)ccc2c1` (stereo unspecified): the inhibition is -5.97% (inactive).
For the compound `COc1ccc(-c2nc3ccccc3c(=O)n2CCc2ccc(O)cc2)cc1`, the inhibition was -13.4% (inactive).
The figure for `O=c1nc2s/c(=C\c3ccco3)c(=O)n2nc1Cc1ccccc1` is -1.5% (inactive).
On to `CC(C)(C)OC(=O)NCCCCCNC(=O)c1[nH]cnc1C(=O)Nc1nccs1`, for which the inhibition is -7.74% (inactive).
As to `COc1ccc(OC)c(CN2CCN(C(=O)CNC(=O)c3cc(C)cc(C)c3)CC2)c1`, the inhibition was -4.53% (inactive).
As for `CCOC(=O)N1CCN(c2c(NCCN3CCN(c4ccccc4F)CC3)c(=O)c2=O)CC1`, the inhibition was -8.27% (inactive).
To `CN(Cc1ccccc1F)C(=O)C(Cc1ccccc1)NC(=O)c1ccccc1` (stereo unspecified) belongs -5.32% (inactive); to `CCOC(=O)C1CCCN(CCSc2ccc(C)cc2)C1` (stereo unspecified), 43.5% (active).
With `CC(OC(=O)/C=C/c1ccccc1)C(=O)NC1CCCCC1C` (stereo unspecified), the inhibition is -2.14% (inactive).
In the case of `COc1ccccc1N1CCN(Cc2cc(OC)c3c(c2)OCO3)CC1`, the inhibition is 85.7% (active).
As to `COc1ccc(C)cc1NC(=O)CSc1nnc2ccc(-c3ccccn3)nn12`, the inhibition is 24.5% (inactive).
To `CC1(NC(=O)CCS(=O)(=O)c2ccc(Cl)cc2)CCS(=O)(=O)C1` (stereo unspecified) belongs 9.74% (inactive); to `COc1ccccc1CNC(=O)c1ccc(CS(=O)(=O)c2ccccc2)o1`, 22.7% (inactive); to `CCOc1ccc(C(=O)CCC(=O)NC2=NCCS2)cc1`, -11.7% (inactive).
To `O=C(COc1ccc([N+](=O)[O-])cc1)Nc1ccc(N2CCCC2)cc1` belongs -10.9% (inactive); to `COc1ccc(-c2nc(CN3CCN(c4ncccn4)CC3)c(C)o2)cc1C`, 0.804% (inactive).
The figure for `CCc1cccc(C)c1NC(=O)COC(=O)CC1CCCC1` is -13.9% (inactive); for `Cc1cccc(C(=O)NNC(=O)CSc2nnc(C(C)C)n2C)c1` it is 41.8% (active).
As to `COc1cccc(CNC(=O)CCC2CCCN(C(=O)c3ccoc3C)C2)c1` (stereo unspecified), the inhibition was -10.4% (inactive).
The figure for `CCN(C(=O)COC(=O)c1c(C)nn(-c2ccccc2)c1Cl)c1c(N)n(Cc2ccccc2)c(=O)[nH]c1=O` is -3.1% (inactive); for `CCc1nnc(NC(=O)CSc2nnc(-c3ccncc3)n2Cc2ccccc2)s1` it is 30.7% (active).
The figure for `Cc1ccc(NC(=O)Nc2cccc(C(F)(F)F)c2)nc1` is -7.91% (inactive); for `O=[N+]([O-])c1ccc(NCCCN2CCOCC2)c(Cl)c1` it is -7.9% (inactive); for `COC(=O)Cc1[nH]n(-c2nc3ccccc3s2)c(=O)c1C(C)=Nc1ccc(OC)cc1` it is 12.5% (inactive).
`O=C(COC(=O)c1ccccc1SCC(=O)N1CCCC1)Nc1ccccc1OC(F)F`: the inhibition was -3.18% (inactive).
The figure for `Cc1ccc(C(=O)Nc2ncccc2C)cc1S(=O)(=O)N1CCOCC1` is -29.3% (inactive).
For the compound `COc1ccc(Cc2nnnn2CC(=O)O)cc1`, the inhibition was 35.2% (active).
On to `CCOC(=O)c1c(C)[nH]c(C)c1C(=O)CSc1nc(N)cc(N)n1`, for which the inhibition is 49.1% (active).
To `O=C(c1cccc(C(=O)N2CCN(c3ccc(F)cc3)CC2)c1)N1CCN(c2ccc(F)cc2)CC1` belongs 19.6% (inactive); to `CC(C)c1csc(CN2CCC(CO)(Cc3ccccc3)CC2)n1`, 0.256% (inactive).
The figure for `CCOc1ccc(CC(=O)NC2CCN(Cc3ccccc3)CC2)cc1` is 7.65% (inactive); for `CC(NC(=O)c1ccccc1SCC(=O)N1CCCC1)c1ccccc1` (stereo unspecified) it is 5.13% (inactive); for `CCOC(=O)[C@H]1[C@H]2COc3ccc(C)cc3[C@@H]2N2C(=O)CN(Cc3ccc(F)cc3)C(=O)[C@@]12C` it is -3.67% (inactive).
To `Cc1ccc(N2CC(C(=O)NCCS(=O)(=O)N3CCN(c4ccccc4)CC3)CC2=O)cc1` (stereo unspecified) belongs 8.52% (inactive).
For the compound `CC(Oc1ccc(Br)cc1)C(=O)NC1CCCCCC1` (stereo unspecified), the inhibition was -1.39% (inactive).
To `O=C(NNC(=S)NCc1ccco1)C(c1ccccc1)c1ccccc1` belongs -2.47% (inactive); to `CC(=O)Nc1ccc(SC[C@H](Cc2ccccc2)N2CC[C@@H](C)CCC2=O)cc1`, 6.05% (inactive).
The figure for `COc1ccc(N2CCN(C(=O)COC(=O)c3cccc(S(=O)(=O)Nc4ccccc4OC)c3)CC2)cc1` is 3.16% (inactive).
Regarding `Cc1ccc(C)c(NC(=O)COC(=O)CSc2ccccc2)c1`, the inhibition is -6.28% (inactive).
To `Cc1ccc(C)c(C(=O)COC(=O)Cn2[nH]c(=O)c3ccccc3c2=O)c1` belongs -1.59% (inactive); to `COc1ccc(-c2nn(-c3ccccc3)cc2C(=O)Nc2nc(CC(C)=O)ns2)cc1`, 13.1% (inactive); to `COc1ccc(CC(=O)OC(C)C(=O)Nc2ccc(S(N)(=O)=O)cc2)cc1` (stereo unspecified), -2.4% (inactive).
The figure for `Cc1ccc(-c2nn(-c3ccccc3)cc2/C=N/NC(=O)c2ccc3c(c2)OCO3)cc1` is 31.8% (active).
To `CC(=O)c1ccccc1NC(=O)C1CC(=O)N(c2ccc3c(c2)OCCO3)C1` (stereo unspecified) belongs -6.21% (inactive).
Regarding `CC(=O)c1ccc(N2CCN(C(=O)c3ccc(Cl)c(S(=O)(=O)NC4CC4)c3)CC2)c(F)c1`, the inhibition is 8.05% (inactive).
To `COc1ccc(OC)c(CNC(=O)C2CCCN(c3nc4ccccc4o3)C2)c1` (stereo unspecified) belongs -3% (inactive); to `Cc1ccc(S(=O)(=O)N2CCCCC2)cc1C(=O)N1CCN(CCO)CC1`, -6.17% (inactive).
The figure for `CCOc1ccc(S(=O)(=O)N2CCC(c3ccccc3)CC2)cc1C(=O)O` is -17.4% (inactive).
The figure for `O=C(COC(=O)c1c(Cl)cccc1Cl)Nc1cccc(S(=O)(=O)NC2=NCCCCC2)c1` is -9.77% (inactive); for `COC(=O)c1ccc(CN2CCC(CO)(Cc3ccc(OC)cc3)CC2)cc1` it is 63.2% (active); for `C#CCOCCOCCOCCNc1nc(N2CCN(C(=O)CCCCCCCCCCNC(=O)Cn3cc(CCCCCN)nn3)CC2)nc(N2CCN(C(=O)CCCCCCCCCCNC(=O)[C@H](CO)n3cc(CCCSC)nn3)CC2)n1` it is 1.73% (inactive).
On to `CCN(CC)S(=O)(=O)c1ccc(N2CCOCC2)c(NC(=O)c2ccc(=O)n(C)n2)c1`, for which the inhibition is -40.6% (inactive).
The figure for `CNS(=O)(=O)c1ccc(C(=O)NCC(=O)NCCc2ccc3c(c2)OCCO3)cc1` is -17.4% (inactive).
For the compound `COc1ccccc1CC(=O)Nc1ccc(S(=O)(=O)N2CCCC2)cc1`, the inhibition was 39.2% (active).
To `CCOc1ccc(C(=O)NCC(=O)N2CCCCCCC2)cc1OCC` belongs -3.78% (inactive); to `Cc1cc(C)cc(NC(=O)C(c2ccccc2)N2CCN(CC(=O)N3CCCC3)CC2)c1` (stereo unspecified), 3.24% (inactive).
To `O=c1ccc(S(=O)(=O)N2CCCC2)cn1Cc1nc(-c2ccccc2)no1` belongs 15.2% (inactive); to `COC(=O)/C(=C1\Oc2ccc(C(C)(C)C)cc2S1)C(F)(F)F`, 0.21% (inactive); to `O=C(Cc1ccc(F)cc1)N/N=C/c1ccc2c(c1)OCO2`, -1.11% (inactive).
To `Fc1ccc(CNCc2ccc(Br)cc2)cc1` belongs 48.7% (active).
Consider `CCCn1nc(C(=O)NNC(=O)CSCC(=O)Nc2cc(C)on2)c2ccccc2c1=O`, for which the inhibition was 5.99% (inactive).
To `CC(C)OP(=O)(OC(C)C)C(Nc1ccccc1)c1cccc([N+](=O)[O-])c1` (stereo unspecified) belongs 4.68% (inactive).
For `Cc1c(NC(=S)NC(=O)CCc2ccccc2)c(=O)n(-c2ccccc2)n1C`, the inhibition was 40.2% (active).
To `Cc1ccc2oc(=O)c3cnn(CC(=O)N4CCN(c5ccccn5)CC4)c3c2c1` belongs -21.9% (inactive).
The figure for `COc1ccc(Cn2nnc3c(=O)[nH]c(C4CCN(C(=O)c5ccccc5Cl)CC4)nc32)cc1` is 5.81% (inactive); for `Cc1cccc(Nc2nnc(SCC(=O)c3c(N)n(C4CC4)c(=O)[nH]c3=O)s2)c1C` it is -24.6% (inactive).
`CCN(CC(=O)NCc1ccc(Cl)cc1)C(=O)c1c(C)noc1C`: the inhibition was 30.3% (active).
Take `Cc1cc(NC(=O)CCC2COc3ccccc3O2)no1` (stereo unspecified): the inhibition is 16.6% (inactive).
The figure for `CC1CCCCC1NC(=O)CO/N=C/c1ccc(OC(F)F)cc1` (stereo unspecified) is 34.1% (active); for `COc1ccccc1C1=CC(=O)C[C@H](c2ccc(F)cc2)C1` it is 4.4% (inactive).
To `COc1ccccc1C(=O)Nc1ccc(OCC(=O)N2CCCCC2)cc1` belongs -21.7% (inactive); to `CCOC(=O)c1cc(C)nc(S(C)(=O)=O)c1C#N`, 5.94% (inactive).
The figure for `Cc1ccccc1Nc1nc(N)nc(COC(=O)CCC(=O)c2ccc(F)cc2)n1` is 2.44% (inactive); for `O=C1c2ccccc2C(=O)N1CCC#Cc1ccc2cc(C3(O)CCCCC3)oc(=O)c2c1` it is -4.36% (inactive); for `Cc1ccc(NC(=S)N(CCCN2CCC(C)CC2)Cc2ccco2)cc1` it is 34.7% (active).
For `Cc1cc(C(=O)NC2CC(C)(C)Cc3c2cnn3-c2ccccc2)n[nH]1` (stereo unspecified), the inhibition is -16% (inactive).
The figure for `O=C(c1cccs1)N1CCN(Cc2ccc3c(c2)OCO3)CC1` is 86.6% (active).
To `COc1cc(OC)cc(-c2c(-c3cccs3)c3cc(-c4ccc(OC)cc4F)ccc3n2C)c1` belongs -3.09% (inactive); to `COc1cc2c(cc1OC)CN(C(C)C(=O)Nc1cccc(S(=O)(=O)N3CCOCC3)c1)CC2` (stereo unspecified), 15.6% (inactive); to `Cc1cc(CNC(=O)c2cccc([N+](=O)[O-])c2)c2ccccc2n1`, 49.1% (active).
The figure for `O=C(c1cc2ccccc2o1)N1CCN(S(=O)(=O)c2ccc(Cl)s2)CC1` is 17.4% (inactive).
